From ChEMBL document CHEMBL1157539, “Thousands of chemical starting points for antimalarial lead identification” (Nature, 2010) come the findings set out here.

The test has as its system Plasmodium falciparum. Briefly: GSK_TCMDC: Inhibition of Plasmodium falciparum Dd2 in whole red blood cells, using parasite LDH activity as an index of growth. Test compounds present at 2uM. In kind it is functional.
What is called Inhibition is the change of the read-out against control, counted positive when it falls. Low values mean little suppression, high ones strong suppression. In turn, `FC(F)(F)c1ccc2[nH]c(-c3cccc(-c4ccc(CNCc5cnn(-c6ccccc6)n5)cc4)c3)nc2c1.O=C(O)C(F)(F)F` returned an Inhibition of 67%. In turn, `CC(C)(C)NCCN(Cc1ccc(-c2ccc(C(F)(F)F)cc2)cc1)C(=O)Cn1c(SCc2ccc(F)cc2)nc(=O)c2c1CCC2.O=C(O)C(O)C(O)C(=O)O` showed an Inhibition of 84%. The value for `O=C(CCc1c[nH]cn1)Nc1ccc(-c2ccc(-c3nc4cc(F)ccc4[nH]3)cc2)cc1` was 58%. To `CC(=O)Nc1nc(C(=O)Nc2ccc(-c3cccc(-c4nc5cc(F)ccc5[nH]4)c3)cc2)cs1` belongs 29%; to `CCCCCCc1cc2cc(-c3nc(-c4ccc(OC)cc4)cs3)c(=O)oc2cc1O`, 93%; to `Cc1ccc2[nH]c(C)cc(=NN=Cc3ccccc3F)c2c1`, 100%. To `CC1(C)CC(NC(=O)NC2CCN(Cc3ccccc3)CC2)CC(C)(CNC(=O)NC2CCN(Cc3ccccc3)CC2)C1` (configuration not stated) belongs 2%. The compound `COc1ccc(Nc2nccc(NCC(O)c3ccc(C(F)(F)F)cc3)n2)cc1` (configuration not stated) registered an Inhibition of 54%. Turning to `CC1(C)N=C(N)N=C(N)N1c1cccc(C(F)(F)F)c1.Cl`, the Inhibition came out at 68%.

For the compound `CN1CCN(CCCN(Cc2ccc(-c3ccc(CNCc4ccc5c(c4)OCO5)cc3)cc2)C(=O)Nc2ccccc2)CC1.O=C(O)C(F)(F)F`, the Inhibition worked out at 77%. The value for `CCCCCCSc1nnc(COc2cccc3ccccc23)n1-c1ccc(OC)cc1` was 100%.

In turn, `CN(Cc1ccc(-c2ccc(C(F)(F)F)cc2)cc1)C(=O)Cn1c(CCc2cccc(F)c2F)nc(=O)c2ccc(N3CCN(CCN4CCCCC4)CC3)nc21.O=C(O)C(O)C(O)C(=O)O` came in with an Inhibition of 100%.
